In PubChem BioAssay AID686979 (National Center for Advancing Translational Sciences (NCATS), 2013):
Out of some 420,000 compounds screened, about 50,000 (12%) were called active. About 26% were inconclusive and are not listed. Only a selection was taken, and actives are over-represented in it overall. Values without a mark were called inactive. Calls follow the shape of the dose curve; as a rule, active = well fitted inhibition curve with a large enough effect; inconclusive = small, poorly fitted or top-dose-only effect; inactive = flat fitted curve, though single readings scatter.

Experiment: qHTS for Inhibitors of human tyrosyl-DNA phosphodiesterase 1 (TDP1): qHTS in cells in presence of CPT; also: nearly all actives have a fitted effect of over 55% in size
Conditions: chicken DT40 Tdp1-/-;hTDP1 cells + 20 nM CPT, ATP luminescence, 48 h; series mostly up to 46.2 µM; activity change, negative = growth inhibition: at the top concentration
Source text: Human tyrosyl-DNA phosphodiesterase 1 (TDP1) is a novel repair gene, and we propose to use it as a new target for anticancer drug development. TDP1 is not an essential protein, but under treatment with topoisomerase I poison (camptothecin: CPT), TDP1 works as a critical factor for cell survival. To directly identify novel TDP1 inhibitors active in a cellular environment, we have knocked-out the Tdp1 gene in chicken DT40 cells (Tdp1-/-) and generated a complemented counterpart cells that contains a stable transfection of the human TDP1 gene (Tdp1-/-;hTDP1 cells). For the primary screen, Tdp1-/-;hTDP1 cells will be exposed to small molecules in the presence or absence of CPT, and their growth kinetics will be evaluated after 48 hours by measuring ATP activity. […] The hit compounds will then be evaluated in the presence or absence of CPT using Tdp1-/- cells. […] In tertiary assays, biochemical gel-based assays will be used to assess whether the hit compounds specifically target TDP1. To this end, we have screened this cell line against the MLSMR in two primary screens. In one screen we add CPT and in the other we screen in the absence of CPT; this AID represents the screen where CPT was present. NIH Chemical Genomics Center [NCGC] NIH Molecular Libraries Probe Centers Network [MLPCN] MLPCN Grant: MH095538 Assay Submitter (PI): Yves Pommier, NCI
DT40-hTDP1 cells with 20 nM Camptothecin (add 20 microL of 1 mM CPT stock in 1 L of cell culture medium) were dispensed at 400 cells/5microL/well in tissue culture treated 1536-well white wall/solid bottom assay plates (Greiner Bio-One North America, NC, U.S.A.) using a Multidrop Combi 8 channel dispenser (Thermo Fisher, Waltham, MA, USA). 23 nL compounds and controls were transferred using the pin tool (Kalypsys, San Diego, CA, USA) to the assay plates. The assay plates were then incubated at 37 masculineC for a minimum 48 hr. Three microL of Cell Titer Glo solution was added to the plates and incubated at RT in dark for 30 min. Luminescence was read using ViewLux (Perkin Elmer) with 1 sec exposure slow speed, high gain and 2x binning.
% is scaled to controls: 0 for no effect and ±100 for the full control effect; potency is read from the fitted curve at half-maximal effect.

Point of comparison: `CC(C)(C)c1ccc(/C=C2\SC(=O)N=C2N)cc1`, “activity change, negative = growth inhibition” value -3.83%. Against it:
- O=C1Nc2cc(Cl)c(Cl)cc2N(O)N1c1cc(Cl)cc(Cl)c1 — lower, -23%
- Cc1ccc(NC(=O)c2cccnc2C(=O)Nc2ccc(C)cc2)cc1 — higher, -2.57%
- CCSc1nnc(NC(=O)c2ccc(C)cc2)s1 — lower, -18.9%
- CCCSc1ncc(Cl)c(C(=O)Nc2c(C(=O)Nc3ccccc3)oc3ccccc23)n1 — lower, -28.7%
- Cc1cccc(NC(=O)C(C)SCc2ccccc2)c1 (stereo not given) — lower, -16.9%
- O=C(Nc1nc2ccc(F)cc2s1)c1nc(SCc2ccccc2F)ncc1Cl — lower, -22.7%
- NC(=O)CSc1nnc(NC(=O)c2ccc(Br)o2)s1 — lower, -8.79%
- CN(CC(=O)Nc1ccccc1C(F)(F)F)C(=O)Cc1ccccc1F — lower, -12.4%
- Cc1cc2c3ccccc3[nH]c(=O)n2n1 — lower, -12%
- COc1ccc(S(=O)(=O)N2CCOCC2)cc1NC(=O)CSc1ncnc2ccccc12 — higher, 0.923%
- Cc1cc2c(=O)n(CC(=O)NCC(=O)Nc3ccc(C(C)C)cc3)cnc2s1 — higher, 1.73%
- COc1ccc(CNC(=O)COc2cccnc2[N+](=O)[O-])cc1 — lower, -4.32%
- COc1cccc(C(=O)OCC(=O)c2[nH]c(C)c(C(C)=O)c2C)c1 — lower, -19.6%
- CC(=O)Nc1ccc(Sc2ccccc2C(=O)N2CCCC2)cn1 — lower, -23.3%
- Cc1[nH]c2ccccc2c1C(=O)C(=O)NCc1nnnn1-c1cccc(F)c1 — lower, -21.2%
- CCc1c(C)c2ccc(OC3CCCCC3=O)cc2oc1=O (stereo not given) — lower, -10.3%
- CSc1ncc(Cl)c(C(=O)Nc2cc(C)ccc2C)n1 — higher, -2.22%
- Cc1cc(NC(=O)c2ccc(F)cc2)ccc1NC(=O)c1ccco1 — higher, -1.79%
- CC(=O)C1C(c2ccc(Cl)cc2)c2c(n[nH]c2C)CC1(C)O (stereo not given) — lower, -7.41%
- Cc1ccc(CNC(=O)C(=O)c2cn(CC(=O)N3CCOCC3)c3ccccc23)cc1 — higher, 6.23%
- Cc1ccc(NC(=O)N2CCSc3ccccc32)cc1 — lower, -18.4%
- C=CCn1c(C23CC4CC(CC(C4)C2)C3)n[nH]c1=S — lower, -28.3%
- CCc1c(C)nc(N2CCN(Cc3ccccc3)CC2)[nH]c1=O — lower, -24.7%
- COC(=O)c1sc(N2CCN(Cc3ccccc3)CC2)nc1N — higher, 1.92%
- N#Cc1c(-c2ccccc2)c(-c2ccccc2)n[nH]c1=O — lower, -27.2%
- CN(C)c1ccc(CNC(=O)CN2C(=O)COc3ccc(S(=O)(=O)N4CCCC4)cc32)cc1 — higher, 0.598%
- CCOC(=O)c1c(NC(=O)CSc2nnc(C)c(=O)[nH]2)sc2c1CCC2 — lower, -7.67%
- Cc1nnc(SCC(=O)N2CCOCC2)[nH]c1=O — higher, 24%
- CC(=O)c1ccc[n+](C(C)CCC(C)[n+]2cccc(C(C)=O)c2)c1 (stereo not given) — higher, 22.8%
- CCOC(=O)c1c(N)n(-c2cccc(C)c2C)c2nc3ccccc3nc12 — higher, 3.51%
- CSc1ccccc1NC(=O)c1ccc2c(c1)CCN2S(C)(=O)=O — higher, 0.0239%
- CS(=O)(=O)N1CCc2cc(C(=O)Nc3ccccc3Br)ccc21 — higher, 1.75%
- CC(=O)N1CCN(c2cccc(C)c2C)CC1 — higher, 4.39%
- Cc1cccc(N2CCN(C(=O)c3ccc(Nc4nc5ccccc5n5nnnc45)cc3)CC2)c1C — higher, 31.6%
- Cc1ccccc1N1CCN(C(=O)c2cccnc2)CC1 — higher, -0.308%
- O=C(/C=C/c1ccco1)NC(=S)N1CCCCC1 — lower, -15%
- C[C@H]1CN([C@@H](C)CO)C(=O)CCCn2cc(nn2)CO[C@@H]1CN(C)C(=O)Nc1ccccc1 — higher, 8.28%
- CCCCN(C(=O)c1nn(C)c(=O)c2ccccc12)c1c(N)n(CCC)c(=O)[nH]c1=O — higher, 1.59%
- CCCNC(=O)c1cc(C2CCCN(C(=O)c3ccc4c(c3)CCO4)C2)on1 (stereo not given) — higher, 5.21%
- C=Cn1c(C(=O)O)ccc1-c1ccc(OC)cc1 — higher, -3.64%
- CCCCC1N2CC3([N+](=O)[O-])CN1CC([N+](=O)[O-])(C2)C3(C)C (stereo not given) — lower, -4.33%
- Cc1cccc(NC(=S)N2CCC(O)CC2)c1C — higher, 5.79%
- CCOc1ccccc1NC(=O)NC1CCCCCCC1 — lower, -7.99%
- O=C(c1ccc(CN2CCOCC2)cc1)N1CCN(c2ccccc2F)CC1 — higher, 8.09%
- CCc1ccc(NC(=O)CS(=O)CC(=O)N2CCN(c3ccccc3F)CC2)cc1 (stereo not given) — higher, 3.72%
- O=[N+]([O-])c1cc(S(=O)(=O)N2CCCC2)ccc1NN=C1CCCC1 — lower, -19.3%
- CCOc1ccc(CNC(=O)c2cc(=O)[nH]c3ccc(S(=O)(=O)N4CCCCC4)cc23)cc1 — higher, 6.67%
- CC(c1ccco1)N(C(=O)c1ccc(S(=O)(=O)N2CCCCC2)cc1)c1ccccn1 (stereo not given) — lower, -17.2%
- Cc1ccc(-n2c(CNc3ccc(F)cc3)nnc2SCC(=O)N2CCOCC2)cc1 — higher, -2.74%
- N=C1c2ccccc2-c2ccccc21 — higher, -0.123%
- COc1ccc(N2CCN(C3=NS(=O)(=O)C(c4cccc(Br)c4)=C3C)CC2)cc1 — lower, -29.2%
- Cc1oc2ncn(CC(C)C)c(=O)c2c1C(=O)N1CCN(c2ccccc2F)CC1 — higher, 3.61%
- Cn1c(=O)cc(OCC(=O)N2CCN(c3ccccc3F)CC2)c2ccccc21 — higher, -0.224%

In the case of `Cc1cccc(NC(=O)c2nc(S(=O)(=O)Cc3ccccc3)ncc2Cl)c1`, the Potency is reported as 0.92 µM (active).
For `O=C(Nc1ccccc1C(F)(F)F)c1nc(S(=O)(=O)Cc2ccccc2F)ncc1Cl`, the Potency was 0.562 µM (active).
In the case of `CSc1nnc(NC(=O)c2nc(S(=O)(=O)Cc3ccc(C)cc3)ncc2Cl)s1`, the Potency is reported as 6.51 µM (active).
In the case of `Cc1ccc(NC(=O)c2nc(S(=O)(=O)Cc3cccc(C)c3)ncc2Cl)cc1`, the Potency is reported as 0.651 µM (active).
For `CCSc1ncc(Cl)c(C(=O)Nc2cc(C)ccc2C)n1`, the Potency was “inactive”.
In the case of `Cc1cccc(CS(=O)(=O)c2ncc(Cl)c(C(=O)Nc3ccc(F)cc3)n2)c1`, the Potency is reported as 1.3 µM (active).
With `CC(C)OC(=O)C(C#N)c1nc2ccccc2nc1N1CCN(Cc2ccccc2)CC1` (stereo not given) the Potency was 23.1 µM (active).
For `CN1CC(=O)N=C1N`, the Potency was “inactive”.
In the case of `CCCCOC(=O)CNc1nnc(SCC(=O)OCC)[nH]c1=O`, the Potency is reported as 10.3 µM (active).
For `Cc1cccc(N2CCN(C(=O)/C=C/c3ccco3)CC2)c1C`, the Potency was 16.4 µM (active).
For `CCC(CC)C(=O)N1CCN(c2cccc(C)c2C)CC1`, the Potency was 14.6 µM (active).
For `CCn1c(C)c(C)c2cc(C(=O)N3CCN(c4cccc(C)c4C)CC3)ccc21`, the Potency was 20.6 µM (active).
With `Cc1cccc(N2CCN(C(=O)c3ccc4c(c3)CCN4S(=O)(=O)c3ccccc3)CC2)c1C` the Potency was 5.8 µM (active).
With `CCOc1ccccc1NC(=S)N1CCN(c2cccc(C)c2C)CC1` the Potency was 11.6 µM (active).
With `Cc1c(C)n(Cc2ccc(Cl)cc2)c2ccc(C(=O)N3CCN(c4ccccc4F)CC3)cc12` the Potency was 18.4 µM (active).
With `O=C(Nn1cc(C(=O)N2CCN(c3ccccc3F)CC2)c2ccccc2c1=O)c1cnccn1` the Potency was 14.6 µM (active).
